Laboratory results reported in PubChem BioAssay AID1259374 (The Scripps Research Institute Molecular Screening Center, 2018).
Out of some 650,000 compounds screened, about 5,900 (0.91%) were called active. For the sample, actives were picked, then their nearest neighbours and some compounds at random. Values without a mark were called inactive. Rule as the data show it: active = inhibition above about 50%; inactive = the rest.

biological target: Microphthalmia-associated transcription factor (Homo sapiens) (UniProt O75030); test: MITF inhibitors, primary screen, biochemical, AlphaScreen, human (AID 1259374); settings: AlphaScreen MITF homodimerization, bead proximity signal; at 2.6 µM; active compounds read high;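 also: 0% = vehicle wells with protein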
Sequence (O75030 whole entry, looked up): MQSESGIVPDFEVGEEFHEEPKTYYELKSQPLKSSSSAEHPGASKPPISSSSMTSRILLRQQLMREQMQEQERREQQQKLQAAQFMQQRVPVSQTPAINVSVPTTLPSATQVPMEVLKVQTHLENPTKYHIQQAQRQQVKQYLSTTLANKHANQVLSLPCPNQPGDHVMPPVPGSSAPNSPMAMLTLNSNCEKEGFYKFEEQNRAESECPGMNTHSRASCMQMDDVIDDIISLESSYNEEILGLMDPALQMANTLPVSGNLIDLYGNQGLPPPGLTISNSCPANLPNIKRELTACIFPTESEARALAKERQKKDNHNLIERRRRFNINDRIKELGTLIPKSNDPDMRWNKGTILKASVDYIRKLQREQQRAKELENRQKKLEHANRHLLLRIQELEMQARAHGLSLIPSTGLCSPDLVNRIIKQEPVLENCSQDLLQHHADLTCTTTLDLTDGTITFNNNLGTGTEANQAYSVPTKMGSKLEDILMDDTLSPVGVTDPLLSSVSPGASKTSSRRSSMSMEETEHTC

Compound	inhibition
CC(C)n1cnc2c(NCc3cccc(C(F)(F)F)c3)nc(Nc3ccncn3)nc21	12.6%
CC(C)Nc1cc(N2CCN(c3ncccn3)CC2)c2noc3c2c1C(=O)c1ccccc1-3	5.09%
O=C1CCCN1CCCNc1ccnc(Nc2nccc3ccccc23)n1	-1.07%
O=S(=O)(c1ccc2ccccc2c1)N1CCN(CC2CC3C=CC2C3)CC1 (stereo not drawn)	-6.53%
CCOc1ccc(C(NC(=O)c2cc(OC)c(OC)c(OC)c2)c2cc(Cl)c3cccnc3c2O)cc1 (stereo not drawn)	17.1%
Cc1ccc(-c2nn3c(C)nnc3s2)cc1NC(=O)COc1ccc(Cl)cc1C	-9.16%
CCOC(=O)C1=C(O)/C(=C\c2cccc(Cl)c2)N=C1C	-3.89%
COc1ccc(Cn2nnc(C(=O)Nc3cccc(Cl)c3)c2N)cc1	61.4% (active)
Cc1ccc2nc3sc(C(=O)N4CC(=O)Nc5ccccc54)c(N)c3cc2c1	-4.39%
CC(C)c1cc(Br)ccc1OCCOCCN1CCN(C)CC1	-24.1%
CC1CN(C(=O)COC(=O)/C=C/c2ccco2)CC(C)O1 (stereo not drawn)	16.4%
O=C1NC(c2cccs2)C(C(=O)c2cccnc2)C(O)(C(F)(F)F)N1 (stereo not drawn)	-3.66%
COc1ccc2[nH]c3c(c2c1)CCOC31CCN(C(=O)CC2(CC(=O)O)CCCC2)CC1	-10.7%
COc1cccc(C2Nc3ccc(C(=O)O)cc3C3C=CCC32)c1OC (stereo not drawn)	13.7%
COc1cccc(CN2CCN(CCCc3ccccc3)CC2CCO)c1 (stereo not drawn)	69% (active)
O=C(NN1C(=O)c2ccccc2C1=O)c1cccc(F)c1	69.1% (active)
COc1ccc2c(c1)CC(C(=O)Nc1ccc(-c3cn[nH]c3)cc1OCCN(C)C)CO2 (stereo not drawn)	3.86%
Cc1ccccc1N1C(=O)NC(=O)/C(=C\c2ccoc2)C1=O	52.5% (active)
COc1cc(CN2CCN(Cc3ccccc3Br)CC2)cc(OC)c1	89.3% (active)
Cc1cc(SCC(=O)N2CCOCC2)nc2ccccc12	14.6%
CSc1cccc(NC(=O)C2C3C=CC4(O3)C2C(=O)N(CCCN2CCCC(C)C2)C4C(=O)NC2CCCCC2)c1 (stereo not drawn)	1.08%

Compound	inhibition
COc1cc(Br)c(/C=C2/NC(=O)N(c3cccc(Cl)c3)C2=O)cc1OC	-4.06%
COc1cc(CN2CCCC(CO)C2)c([N+](=O)[O-])cc1OC (stereo not drawn)	12.4%
C=CCc1cc(C)ccc1OCCCn1ccnc1	64.5% (active)
CCN(CCN(C)C)Cc1c(Cl)cccc1Cl	56.6% (active)
Cc1cc(S(=O)(=O)NCc2ccc3c(c2)OCO3)ccc1-n1cnnn1	11.8%
CCN(CC)CC(=O)Nc1nn(-c2ccccc2)nc1C(N)=O	-0.44%
CN(CCc1ccccn1)CC(=O)N1CCc2ccccc21	93% (active)
O=C(CCCN1C(=O)/C(=C\c2ccco2)SC1=S)Nc1ccccc1C(=O)O	9.5%
COc1cc(C(=O)N/C(=C/c2ccc3c(c2)OCO3)C(=O)NCC(=O)O)cc(OC)c1OC	-4.22%
C/C(=N\c1ccccn1)c1c(O)c2ccccc2oc1=O	5.79%
CC(=O)c1ccc(NC(=O)C(C)NCc2ccc(Cl)cc2)cc1 (stereo not drawn)	3.65%
CC(C)NC(=O)/C=C/c1cccc([N+](=O)[O-])c1	-4.32%
Cc1c(C(=O)Nc2cccc(C(F)(F)F)c2)sc2ncn(C)c(=O)c12	-1.25%
Cc1nn(C)c(C)c1NC(=O)Cn1nc2n(Cc3ccc(F)cc3)c3ccccc3n2c1=O	12.6%
COc1ccccc1CN1CC(C)OC(C)C1 (stereo not drawn)	82.9% (active)
Nc1ccc(S(=O)(=O)O)c2cc(S(=O)(=O)O)cc(O)c12	63.3% (active)
c1ccc2cc(OCCOCCN3CCOCC3)ccc2c1	12.8%
c1ccc(CCCNc2nccc(Nc3ccncn3)n2)cc1	10.6%
CCOCCOC(=O)C1=C(C)NC(=O)NC1c1ccccc1 (stereo not drawn)	2.55%
COc1ccc2c(c1)CC(c1nc(Nc3ccc4cnccc4c3)c3ccccc3n1)CO2 (stereo not drawn)	55.2% (active)
COc1cc([N+](=O)[O-])cc([N+](=O)[O-])c1NC(=O)N1CCOCC1	11.6%

Compound	inhibition
Clc1ccc(-c2cc(NCCCn3ccnc3)ncn2)cc1	14.7%
CN(CC(=O)Nc1ccccc1F)CC(=O)Nc1ccccc1Br	-2.33%
CCCCN(CC)C(=O)c1c[nH]c2ccc(S(=O)(=O)N(C)c3ccc(CC)cc3)cc2c1=O	1.47%
Clc1c(OCCCNCCN2CCOCC2)ccc2ccccc12	26%
CC1=C(C#N)C(=O)NC(=O)/C1=C\c1ccc(-c2cccc(Cl)c2)o1	-5.17%
COc1ccc(Br)cc1CN1CCN(C(C)=O)CC1	2.27%
CCOc1ccccc1N1CCN(S(=O)(=O)c2ccc([N+](=O)[O-])cc2)CC1	6.79%
COc1ccccc1N1CCN(S(=O)(=O)c2ccccc2[N+](=O)[O-])CC1	-2.42%
COc1ccc(CNCc2cccc(F)c2)c(OC)c1	17.1%
O=C(O)CN1C(=O)/C(=C/c2cccc([N+](=O)[O-])c2)SC1=S	4.75%
COc1cc(CNC(C)(C)C)ccc1OCCO	-1.33%
COc1ccc(CN2CCN(Cc3ccccc3OC)CC2)cc1Br	77.2% (active)
COCCn1nnnc1C(c1ccc2ncccc2c1)N1CCOCC1 (stereo not drawn)	12%
Cc1ccc(N(C2C=CS(=O)(=O)C2)S(=O)(=O)c2ccc(Br)cc2)cc1 (stereo not drawn)	19.4%
COc1cc(CN2CCC(O)CC2)ccc1OCc1ccccc1	-15%
COC(=O)c1cccc(NS(=O)(=O)c2ccc3ccccc3c2)c1C	52.5% (active)
COC(=O)c1ccccc1NC(=O)CC1Nc2cc(C)c(C)cc2NC1=O (stereo not drawn)	6.95%
O=C(c1ccccc1)c1ccc(OCC(O)CNCC2CCCO2)cc1 (stereo not drawn)	12.1%
Cc1cc(NC(=O)Cn2cnc3c2c(=O)n(C)c(=O)n3C)no1	18%
CCOC(=O)c1ccccc1NC(=O)C1CC(=O)N(c2ccc(Cl)c(Cl)c2)C1 (stereo not drawn)	-0.38%
Cc1nn(C)c(C)c1-c1cc(C(=O)NCCO)ccn1	8.26%
